Assay results taken from PubChem BioAssay (NCATS).
Values joined by “and” are separate entries in the source; they are usually repeats but may differ in a detail not shown here. Identical values can stand only once. Results filed as inconclusive are left out. Active and inactive are the calls of the source. Calls come from the whole dose curve; as a rule, active = well fitted inhibition curve with a large enough effect; inconclusive = small, poorly fitted or top-dose-only effect; inactive = no such curve, though single readings can be large or run the other way.

assay: Primary qHTS for inhibitors of nuclear receptor binding SET domain protein 2 (NSD2) in an RCH-ACV wild type WT cells (2C) (AID 1645877); conditions: RCH-ACV (leukaemia line) NSD2 WT (2C) viability, CellTiter-Glo, 72 h; series mostly up to 44.9 µM; note: nearly all actives have a fitted effect of over 70% in size
Potency is the fitted concentration of half-maximal effect.

SMILES | Potency
C=C1CC2OC(=O)C(=C)C2C(OC(=O)/C(C)=C\C)CC2(C)OC1=CC2=O (centres undefined) | 1.01 µM (active)
CN(C)CC1CCn2c(c(C3=C(c4cn(C)c5ccccc45)C(=O)NC3=O)c3ccccc32)C1 (centres undefined) | 5.15 µM (active)
C=C1C(=O)O[C@@H]2[C@H]1CC(=O)[C@H](C)[C@@](O)(C(=O)/C=C/C)[C@H]2OC(=O)C(C)CC (some centres undefined) | 0.45 µM (active)
COc1cc(/C=C/C(=O)NCCn2c(C(F)(F)F)cc3ccccc32)cc(OC)c1OC | inactive
CC(C)CC(=O)c1c(O)cc2c(c1O)C(CC(C)C)C1=C(O2)C(C)(C)C(=O)C(C)(C)C1=O (centres undefined) | 7.96 µM (active)
CCn1c2ccccc2c2cc(Nc3ccnc(NCCCN4CCOCC4)n3)ccc21 | 8.17 µM (active)
COC1C=C(C)C(O)(CO)C2(C)CCCC(C)(C)C12 (centres undefined) | inactive
Nc1c(S(=O)(=O)c2ccccc2)c2nc3ccccc3nc2n1-c1ccc(F)cc1 | inactive
CC#CCn1c(N2CCCC(N)C2)nc2c1c(=O)n(Cc1nc(C)c3ccccc3n1)c(=O)n2C (centres undefined) | inactive
COc1cc(O)cc(OC2OC(CO)C(O)C(O)C2O)c1 (centres undefined) | inactive
C=C1C(=O)O[C@@H]2[C@H]3C(C)=CC(=O)C3=C(C)CC[C@@H]12 | 2.05 µM (active)
CCN1CCN(Cc2ccc(NC(=O)c3ccc(C)c(Oc4ncnc5[nH]c(C)cc45)c3)cc2C(F)(F)F)CC1 | 2.3 µM (active)
C=C(COC(=O)C(O)C(O)CN)C12OC1C1(C)C(=CC2=O)C(O)C(O)CC1C (centres undefined) | inactive
Fc1ccc2[nH]ccc2c1-c1nc(N2CCOCC2)c2sc(CN3CCN(CC4CC4)CC3)cc2n1 | 365 nM (active) and 833 nM (active)
